This is part of a sample that, as a whole, favours compounds with a hit. Of some 83,000 tested, about 20% had one in any assay.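 Note: values are percent growth. 100 is the growth of untreated cells, values between 100 and 0 indicate rising inhibition; between -100 and 0 indicates cell death.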 Unmarked numbers belong to inactive results. Activity calls are given as the source filed them.

The test system of the assay is MDA-MB-435 melanoma. The assay is described as follows: NCI-60 one-dose screen, 48 h (100 = growth as untreated, 0 = no growth, -100 = all killed). The conditions noted are these: 10 µM unless noted. As for the experimental part:
Growth inhibition of the MDA-MB-435 human Melanoma tumor cell line is measured as a screen for anti-cancer activity. Cells are grown in 96 well plates and exposed to the test compound for 48 hours. Compounds are tested at a single concentration, which is 10^-5 M for most compounds. The reported endpoint is percent growth (GI% or GIPRCNT), where numbers from 0 - 100% represent growth inhibition, and numbers from -100% - 0 represent cell death. For example, a value of 40 represents 60% growth inhibition. A value of 0 means no net growth occurred over the course of the experiment. A value of -40 indicates 40% of cells at the beginning of the experiment died by the end of the experiment. A value of -100 means all cells are dead at the end of the experiment.
NCI-60 Human Tumor Cell Lines Screen was performed using the standard one-dose NCI protocol, which is described in more detail at https://dtp.cancer.gov/discovery_development/nci-60/default.htm.
Compounds with GIPRCNT values below 10 were considered active. Activity score was based on GIPRCNT using the following formula: […]
Score is 0 for GIPRCNT values of 100 or above, 50 for GIPRCNT values of 0, and 100 for GIPRCNT values of -100.
Regarding `CCc1cc2c(cc1N1CCC(N3CCOCC3)CC1)C(C)(C)c1[nH]c3cc(C#N)ccc3c1C2=O`, the growth was 5.08% (active). As for `C=CC(=O)N1CCC(Oc2cc3c(Nc4ccc(Cl)c(Cl)c4F)ncnc3cc2OC)CC1`, the growth was -34.7% (active).

As to `C=CC(=O)N1CCC[C@H](n2c(=O)n(-c3ccc(Oc4ccccc4)cc3)c3c(N)ncnc32)C1`, the growth is 101%. For `Cc1cc(Nc2cc(N3CCN(C)CC3)nc(/C=C/c3ccccc3)n2)n[nH]1` the value was 6.58% (active); for `CCc1nc2ccc(Cc3ccc(C(=O)NO)cc3)cc2c(=O)n1CCc1ccccc1`, -73.7% (active); for `CC[C@H](CO)Nc1nc(NCc2ccccc2)c2ncn(C(C)C)c2n1`, 83.6%. On to `COC(=O)CCCNc1c(-c2c(O)c(O)cc3c(O)c(-c4c(C)cc5c(-c6nc7ccccn7c6NCCCC(=O)OC)c(O)c(O)cc5c4O)c(C)cc23)nc2ccccn12`, for which the growth is 20.7%.

On to `Cc1cc(N(CCNc2ccnc3cc(Cl)ccc23)Cc2cccs2)nc(Cl)n1`, for which the growth was -1.48% (active). As for `CCCS(=O)(=O)Nc1ccc(F)c(C(=O)c2c[nH]c3ncc(-c4ccc(Cl)cc4)cc23)c1F`, the figure is 13.4%; as for `COC(=O)C1=C(C(=O)OC)C23C=C(C)C1C2=C(C)C1(CC1)[C@@](C)(O)C3=O` (stereo not given in full), -18.2% (active). As for `CN(C)C1CCN(C(=O)c2ccc(NC(=O)Nc3ccc(-c4nc(N5CCOCC5)nc(N5CCOCC5)n4)cc3)cc2)CC1`, the growth is -16.6% [2.5 µM] (active). On to `O=C(COc1ccc(/C=C2\Cc3ccc(Cl)cc3C2=O)cc1)Nc1nccs1`, for which the growth is 113%. As for `O=C1CC(c2ccc3c(c2)OCO3)c2ncn(-c3ccc(Cl)cc3)c2N1` (stereo not given), the figure is -42.8% (active); as for `CC(N)C(Cc1ccc(Cl)cc1)c1ccc(Cl)cc1` (stereo not given), 56.5%. For `COc1ccc(Nc2ncccc2NC(=O)c2cn(Cc3cccc(Oc4ccccc4)c3)nn2)cc1` the value was 77.8%; for `Cc1cn(-c2cc(NC(=O)c3ccc(C)c(Nc4nccc(-c5cccnc5)n4)c3)cc(C(F)(F)F)c2)cn1`, -11.9% (active); for `CC(=Nc1ccccc1)C1=C(O)C(Cc2ccc(O)cc2)NC1=O` (stereo not given), -8.69% (active). With `CCn1c(-c2nonc2N)nc2c(C#CC(C)(C)O)ncc(OC[C@H]3CCCNC3)c21`, the growth is 75.3%. Consider `COC(=O)c1ccc2c(C(=Nc3ccc(N(C)C(=O)CN4CCN(C)CC4)cc3)c3ccccc3)c(O)[nH]c2c1`, for which the growth is 72.6%. As for `C=CC(=O)Nc1cc2c(Nc3ccc(F)c(Cl)c3)ncnc2cc1C#CC(C)(C)N1CCN(C)CC1`, the figure is -98.1% (active); as for `Cc1ccc(N=C2CSc3nnc(-c4csc5c4CCCC5)n3N2)cc1`, -25.1% (active); as for `Cc1nc2ccc(-n3ncc(C(=O)c4cc5ccccc5[nH]4)c3N)cc2[nH]1`, 62.8%.

As for `C[C@@H](Oc1cc(C(=O)Nc2ccc(C(=O)N3CCN(C)CC3)cc2)nnc1N)c1c(Cl)ccc(F)c1Cl`, the growth was 68.8%. For `CCc1ccc(/C=C/c2ccc(O)c3ncccc23)[n+](C)c1` the value was 59.4%. As for `Cc1nn(-c2nc3ccccc3[nH]2)c2c1C(c1ccc(OCc3ccc(F)cc3)cc1)CC(=O)N2` (stereo not given), the figure is 44.7%. Turning to `Cc1c(Cn2c(C)nc3c(C(=O)O)cc(N4CCOCC4)cc32)cccc1C(F)(F)F`, the growth is 106%. For `O=C(Nc1ccc(-c2ccnc(Nc3ccc(N4CCOCC4)cc3)n2)cc1)[C@@H]1CCCN1` the value was 57.7%; for `NC(=O)N1N=C(c2ccc(Cl)cc2)CC1c1cn(-c2ccccc2)nc1-c1ccc(Cl)cc1` (stereo not given), 75.2%; for `Cc1cnc(Nc2ccc(OCCN3CCCC3)cc2)nc1Nc1cccc(S(=O)(=O)NC(C)(C)C)c1`, 13.5%. With `CS(=O)(=O)CCNCc1ccc(-c2ccc3ncnc(Nc4ccc(OCc5cccc(F)c5)c(Cl)c4)c3c2)o1`, the growth is 31.2%. `O=C(Cc1ccc(-c2ccc(OCCN3CCOCC3)cc2)cn1)NCc1ccccc1`: the growth is -21.8% (active).

Turning to `COc1cc(N2CCC(N(C)C)CC2)ccc1Nc1ncc(Cl)c(Nc2ccccc2P(C)(C)=O)n1`, the growth is 23.5%.

As for `CNC(=O)c1cccc2cc(Oc3ccnc4cc(OCC5(N)CC5)c(OC)cc34)ccc12`, the growth is 24.1%. `O=C(Nc1ccc(Nc2ncnc3sc4c(c23)CCOC4)cc1)Nc1ccc(Cl)c(C(F)(F)F)c1`: the growth is 99.1%.

Consider `O=C1/C(=C\c2cccc(OCCCCCOc3ccc(Cl)cc3)c2)N=C2SCCCN12`, for which the growth was 46.1%. As for `NC(=O)c1n[nH]n2c1nc(=O)c1c3c(sc12)CCCC3`, the figure is 117%; as for `COc1ccc(-c2cc3c(C)nc(N)nc3n(C3CCC(OCCO)CC3)c2=O)cn1` (stereo not given), -18.5% (active). As to `Cc1sc2c(c1C)c(=O)nc1c(-c3nc(-c4ccccc4)cs3)n[nH]n12`, the growth was 107%. For the compound `O=c1sn(-c2cccc3ccccc23)c(=O)n1Cc1ccccc1`, the growth was 104%. For `Brc1ccc([I+]c2ccc(Br)cc2)cc1` the value was 19.5%.

The values above are taken from PubChem BioAssay (NCI).
